Laboratory results taken from article PMC5540273 (PLoS ONE, 2017).

What was measured:
Details in all cases: concentration: 1 μM, replicates: in singlicate; n = 1
TNIK = test system: TNIK
TNK1 = test system: TNK1
TNK2 = test system: TNK2
TNNI3K = test system: TNNI3K
TRKA = test system: T1, TRKA
T1 construct: gene NTRK1

TRKB = test system: TRKB
TRKC = test system: T2, TRKC
T2 construct: gene NTRK3

TRPM6 = test system: TRPM6
TSSK1B = test system: TSSK1B
TSSK3 = test system: TSSK3
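Note: KINOMEscan kinase panel screen.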

Row | Compound | %Inh (TNIK) [%] | %Inh (TNK1) [%] | %Inh (TNK2) [%] | %Inh (TNNI3K) [%] | %Inh (TRKA) [%] | %Inh (TRKB) [%] | %Inh (TRKC) [%] | %Inh (TRPM6) [%] | %Inh (TSSK1B) [%] | %Inh (TSSK3) [%]
1 | Cl.c1ccc(-c2n[nH]cc2-c2ccnc(-c3ccc(CN4CCOCC4)cc3)c2)nc1 [GW776245] | 30 | 42 | 0 | 0 | 0 | 0 | 0 | 0 | 0 | 0
2 | O=C(Nc1ccc2c(c1)OCO2)NC1CCN(c2ccnc(Nc3ccc(F)cc3)n2)C1 (centres unmarked) [GSK1379724] | 0 | 16 | 10 | 0 | 0 | 19 | 57 | 8 | 0 | 18
3 | Cc1ccc(NC(=O)Nc2cc(C(C)(C)C)nn2-c2ccccc2)cc1 [GSK1014915] | 0 | 0 | 15 | 21 | 0 | 28 | 26 | 24 | 2 | 14
4 | Cc1c(O)cccc1Nc1ccnc2ccc(C(F)(F)F)cc12.Cl [GW466413] | 0 | 0 | 17 | 0 | 9 | 0 | 31 | 0 | 0 | 1
5 | Cc1cccc(-c2nc(Nc3ccc4[nH]ncc4c3)c3ccccc3n2)n1 [GW857175] | 4 | 0 | 10 | 0 | 52 | 12 | 17 | 19 | 72 | 51
6 | CC(=O)Nc1nc2cnc(Nc3cc(NC(=O)c4cccc(CCC#N)c4)ccc3C)nc2s1 | 7 | 0 | 9 | 7 | 0 | 6 | 5 | 3 | 2 | 0
7 | NC(=O)c1nnc2ccccc2c1N | 3 | 0 | 0 | 5 | 74 | 20 | 10 | 24 | 5 | 11
8 | Cc1nnc(-c2ccc3occ(-c4ccc(S(C)=O)cc4)c3c2)[nH]1 (centres unmarked) | 5 | 0 | 0 | 15 | 28 | 0 | 43 | 1 | 0 | 2
9 | Fc1cc(Cl)ccc1Nc1ccnc2cc(I)ccc12 [GW551191] | 31 | 6 | 10 | 15 | 0 | 37 | 24 | 0 | 32 | 3
10 | O=S(=O)(c1ccc(-c2ccnc3[nH]ccc23)cc1)N1CCCC1 [GSK846226] | 0 | 0 | 9 | 3 | 69 | 0 | 0 | 26 | 10 | 18
11 | Nc1nc(-c2nccs2)c(-c2ccnc3ccccc23)s1 [GW693542] | 10 | 0 | 24 | 4 | 0 | 0 | 23 | 4 | 16 | 79
12 | CN(C)CCN(C)C(=O)c1cc(-c2ccncc2)c(-c2ccc(Cl)c(O)c2)o1.Cl.Cl [SB-710397] | 51 | 2 | 0 | 17 | 0 | 43 | 35 | 27 | 24 | 24
13 | Cc1ccc(C(=O)Nc2ccc(Nc3ccnc4cc(-c5ccccn5)ccc34)cc2O)cc1.Cl [GW440146] | 0 | 45 | 95.3 | 0 | 7 | 0 | 34 | 57 | 34 | 13
14 | Cc1cc(-c2ccc3c(c2)CC[C@@H](N[C@@H](C)c2ccccc2)C3)cnc1N.Cl [GW412617] | 45 | 0 | 12 | 27 | 82 | 10 | 8 | 16 | 37 | 19
15 | O=C(Nc1n[nH]c2nc(-c3nccs3)c(Br)cc12)C1CC1 [SB-742251] | 0 | 0 | 16 | 4 | 59 | 62 | 66 | 0 | 0 | 15
16 | Cl.O=C(Nc1cccc(-c2nn3ncccc3c2-c2ccnc(Nc3cccnc3)n2)c1)c1c(F)cccc1F [GSK312879] | 1 | 49 | 13 | 0 | 0 | 30 | 7 | 28 | 27 | 9
17 | COc1cccc(-c2cc(-c3c[nH]nc3-c3ccccn3)ccn2)c1 [GW680338] | 71 | 0 | 0 | 9 | 38 | 0 | 11 | 0 | 0 | 11
18 | Cl.NC(=O)c1cccc(Nc2nccc(Nc3ccc(Oc4cccc(Cl)c4)c(Cl)c3)n2)c1 [GW659008] | 2 | 77 | 29 | 4 | 0 | 0 | 0 | 13 | 0 | 4

Row | Compound | %Inh (TNIK) [%] | %Inh (TNK1) [%] | %Inh (TNK2) [%] | %Inh (TNNI3K) [%] | %Inh (TRKA) [%] | %Inh (TRKB) [%] | %Inh (TRKC) [%] | %Inh (TRPM6) [%] | %Inh (TSSK1B) [%] | %Inh (TSSK3) [%]
19 | CC(C)(C)c1ccc(C(=O)Nc2cn3cc(Cl)ccc3n2)cc1 | 4 | 30 | 2 | 0 | 0 | 0 | 0 | 0 | 0 | 0
20 | Cc1cc(N2Cc3ccccc3C2)nc(Nc2ccc(S(=O)(=O)N3CCOCC3)cc2)n1.Cl [GSK1669917] | 0 | 0 | 7 | 0 | 0 | 0 | 0 | 9 | 0 | 8
21 | Cc1ccc(-c2cc(-c3c[nH]nc3-c3ccccn3)ccn2)cc1 [GW684088] | 90.2 | 19 | 12 | 0 | 18 | 22 | 40 | 0 | 0 | 10
22 | Clc1cc(Cl)cc(Nc2ccnc(Nc3cc(Cl)cc(Cl)c3)n2)c1 [GSK175726] | 0 | 0 | 12 | 6 | 19 | 0 | 0 | 0 | 0 | 10
23 | CC(C)(C)c1ccc(C(=O)Nc2cn3cc(-c4cccnc4)ccc3n2)cc1 | 25 | 0 | 17 | 0 | 10 | 11 | 1 | 0 | 0 | 0
24 | Cc1cccc(-c2nc(Nc3ccncc3)c3ccccc3n2)n1 [GW855857] | 29 | 39 | 0 | 20 | 0 | 0 | 0 | 0 | 0 | 0
25 | Cc1ccc(NC(=O)Nc2cccc(Cl)c2)cc1-c1ccc(C(=O)Nc2ccncc2)cc1 [GSK1398468] | 0 | 0 | 12 | 64 | 0 | 0 | 6 | 0 | 0 | 8
26 | COC(=O)c1c(-c2ccccc2)c2cc(C(=O)O)ccc2c(=O)n1Cc1ccccc1 | 0 | 0 | 0 | 0 | 0 | 0 | 11 | 0 | 0 | 0
27 | CCn1c(-c2ccccn2)nc2cnccc21 [SB-736398] | 0 | 7 | 9 | 0 | 0 | 59 | 52 | 0 | 5 | 12
28 | COC(=O)c1c(-c2ccccc2)c2cc(OC)ccc2c(=O)n1Cc1ccccc1 | 1 | 0 | 0 | 0 | 0 | 0 | 0 | 11 | 10 | 0
29 | Cc1cc(NCC(c2ccccc2)c2ccccc2)nc(NCc2ccc(C(F)(F)F)cc2)n1 [GW497681] | 0 | 0 | 0 | 0 | 0 | 14 | 7 | 0 | 0 | 4
30 | CN1C(=O)C(Nc2ccc(Cl)c(C(=O)O)c2)=C(c2ccc(Cl)cc2)C1=O [SB-404290] | 13 | 13 | 0 | 0 | 0 | 0 | 22 | 10 | 0 | 0
31 | Nc1ncnc2[nH]c(-c3ccccc3)nc12 [AH5015] | 1 | 0 | 24 | 11 | 0 | 45 | 26 | 4 | 9 | 7
32 | O=c1cc(N2CCOCC2)nc2n(Cc3cccc(Cl)c3Cl)ccn12 [GSK2286295] | 0 | 8 | 12 | 13 | 0 | 0 | 0 | 25 | 0 | 47
33 | Cc1cccc(-c2cc(Nc3ccncc3)c3ccccc3n2)n1 [GSK223675] | 0 | 0 | 0 | 0 | 0 | 0 | 0 | 0 | 0 | 11
34 | COc1cc2ncnc(Nc3ccc4nc(-c5ccccc5)[nH]c4c3)c2cc1OC.Cl [GW282450] | 0 | 0 | 9 | 14 | 48 | 0 | 0 | 38 | 0 | 21
35 | Cn1cncc1-c1ccc2ncnc(Nc3ccc(OCc4ccccc4)cc3)c2c1 [GW320571] | 0 | 0 | 29 | 23 | 45 | 0 | 0 | 0 | 29 | 16
